Measured values: PubChem BioAssay (EPA / NIEHS)
Activity calls are given as the source filed them. The calls were made as follows: active = hit-call score of the fitted dose curve at least 0.9, where 1 is the maximum; inactive = score below 0.9.

Columns and labels:
[1] = ATG_PBREM_CIS: Attagene CIS-FACTORIAL HepG2 Assay for human Phenobarbital-responsive Enhancer Module (PBREM) (AID 2282955); conditions: HepG2 PBREM cis-reporter, Attagene multiplexed transcription; actives raise or lower the signal
In short: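 HepG2 cells transiently transfected with multiple cis-regulated reporter transcription units; endogenous factor activity at the PBREM element measured as reporter mRNA 24 h after dosing, via RT-PCR and capillary electrophoresis of fluorescent fragments; bidirectional fitting versus DMSO.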

[2] = target: Paired box protein Pax-6 (Homo sapiens) (UniProt P26367); experiment: ATG_Pax6_CIS: Attagene CIS-FACTORIAL HepG2 Assay for human Paired Box 6 (PAX6) (AID 2282956); conditions: HepG2 CIS-FACTORIAL PAX6 reporter transcription, RNA readout; actives raise or lower the signal
Chain of Paired box protein Pax-6 (Homo sapiens) (P26367 whole entry, looked up): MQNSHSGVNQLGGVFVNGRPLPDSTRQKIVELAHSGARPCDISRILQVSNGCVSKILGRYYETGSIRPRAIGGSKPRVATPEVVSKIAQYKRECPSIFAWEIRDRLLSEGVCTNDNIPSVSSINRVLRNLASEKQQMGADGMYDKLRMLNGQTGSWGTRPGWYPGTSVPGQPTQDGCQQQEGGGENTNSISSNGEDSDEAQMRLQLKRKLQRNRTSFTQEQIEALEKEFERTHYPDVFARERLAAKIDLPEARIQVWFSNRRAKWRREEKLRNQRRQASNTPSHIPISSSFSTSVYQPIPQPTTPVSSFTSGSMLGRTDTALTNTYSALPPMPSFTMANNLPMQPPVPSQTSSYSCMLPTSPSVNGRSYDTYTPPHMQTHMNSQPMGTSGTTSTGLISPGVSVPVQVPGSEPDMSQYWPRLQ
In short: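 DMSO-referenced bidirectional fits of reporter mRNA fluorescence; HepG2 with transient cis-promoter MRTUs, 24 h post-dose, RT-PCR plus capillary electrophoresis detection.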

[3] = ATG_PXRE_CIS: Attagene CIS-FACTORIAL HepG2 Assay for human Pregnane X Receptor Element (PXRE) (AID 2282957); conditions: HepG2 Attagene CIS-FACTORIAL PXRE reporter, mRNA; actives raise or lower the signal
In short: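 Bidirectional activity, baselined to DMSO, derived from reporter mRNA fluorescence (RT-PCR plus capillary electrophoresis) in HepG2 cells bearing cis-promoter reporter units, 24 h exposure.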

[4] = ATG_PPRE_CIS: Attagene CIS-FACTORIAL HepG2 Assay for human Peroxisome Proliferator-activated Response Element (PPRE) (AID 2282958); conditions: HepG2 PPRE cis-element reporter, Attagene transcription factor profiling; actives raise or lower the signal
In short: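 HepG2 cells transiently transfected with multiplexed cis-element reporter units measure endogenous transcription factor activity. After 24 h compound exposure, reporter mRNA is quantified by RT-PCR, 6-FAM labeling, HpaI digestion and capillary electrophoresis; bidirectional fits are made against DMSO baseline.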

[5] = ATG_RORE_CIS: Attagene CIS-FACTORIAL HepG2 Assay for human RAR-related Orphan Receptor Element (RORE) (AID 2282959); conditions: HepG2 Attagene cis-factorial RORE reporter, mRNA; actives raise or lower the signal
In short: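 HepG2 cells transiently transfected with multiple cis-element reporter transcription units, exposed to chemical for 24 h. Reporter mRNA quantified by RT-PCR, 6-FAM primer-extension labeling, HpaI digestion and capillary electrophoresis; bidirectional fit versus DMSO baseline.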

[6] = ATG_Sox_CIS: Attagene CIS-FACTORIAL HepG2 Assay for human SRY-box transcription factor (SOX) (AID 2282960); conditions: HepG2 Attagene cis-factorial SOX reporter, mRNA; actives raise or lower the signal
In short: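 HepG2 cells transiently transfected with cis-element-driven multiple reporter transcription units, dosed 24 h; reporter mRNA measured by RT-PCR, FAM labelling, HpaI digestion and capillary electrophoresis. Bidirectional fit versus DMSO baseline.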

[7] = target: Transcription factor Sp1 (Homo sapiens) (UniProt P08047); experiment: ATG_Sp1_CIS: Attagene CIS-FACTORIAL HepG2 Assay for human Specificity Protein 1 (Sp1) (AID 2282961); conditions: HepG2 Sp1 cis-reporter transcription, actives raise or lower the signal
Chain of Transcription factor Sp1 (Homo sapiens) (P08047 whole entry, looked up): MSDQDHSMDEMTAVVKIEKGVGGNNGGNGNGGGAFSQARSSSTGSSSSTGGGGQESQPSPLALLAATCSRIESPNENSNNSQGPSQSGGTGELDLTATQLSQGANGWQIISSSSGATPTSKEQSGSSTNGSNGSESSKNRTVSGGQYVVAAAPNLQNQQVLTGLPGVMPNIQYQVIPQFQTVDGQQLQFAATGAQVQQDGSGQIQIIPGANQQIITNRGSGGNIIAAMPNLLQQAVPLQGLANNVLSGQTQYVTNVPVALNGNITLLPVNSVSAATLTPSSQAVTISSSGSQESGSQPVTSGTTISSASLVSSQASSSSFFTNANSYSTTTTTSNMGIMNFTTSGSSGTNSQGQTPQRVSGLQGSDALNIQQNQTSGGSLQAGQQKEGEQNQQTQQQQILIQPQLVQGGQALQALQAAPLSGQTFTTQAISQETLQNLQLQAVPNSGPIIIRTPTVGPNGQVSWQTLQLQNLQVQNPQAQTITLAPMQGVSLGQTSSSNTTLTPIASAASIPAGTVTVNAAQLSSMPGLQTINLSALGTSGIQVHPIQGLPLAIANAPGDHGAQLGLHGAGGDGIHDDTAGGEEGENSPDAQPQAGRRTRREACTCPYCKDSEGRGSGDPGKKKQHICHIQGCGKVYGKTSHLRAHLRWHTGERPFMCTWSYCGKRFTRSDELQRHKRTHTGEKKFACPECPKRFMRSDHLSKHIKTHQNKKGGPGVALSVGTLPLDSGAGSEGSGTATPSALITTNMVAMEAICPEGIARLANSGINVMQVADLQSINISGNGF
In short: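 HepG2 cells transiently transfected with multiple reporter transcription units driven by cis-regulatory elements; Sp1-responsive reporter mRNA measured 24 h after dosing by RT-PCR and capillary electrophoresis fluorescence, fitted bidirectionally against DMSO baseline.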

[8] = ATG_SREBP_CIS: Attagene CIS-FACTORIAL HepG2 Assay for human Sterol Regulatory Element Binding (SREBP) (AID 2282962); conditions: HepG2 Attagene cis-factorial SREBP reporter, mRNA; actives raise or lower the signal
In short: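 In this cis-format assay, HepG2 liver cells express reporters controlled by promoter elements responsive to native transcription factors. Exposure lasts 24 h; reporter mRNA fluorescence from capillary electrophoresis gives the signal, fitted bidirectionally against DMSO.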

[9] = target: Signal transducer and activator of transcription 3 (Homo sapiens) (UniProt P40763); experiment: ATG_STAT3_CIS: Attagene CIS-FACTORIAL HepG2 Assay for human Signal Transducer and Activator of Transcription 3 (STAT3) (AID 2282963); conditions: HepG2, Attagene cis-factorial STAT3 reporter transcription; actives raise or lower the signal
Chain of Signal transducer and activator of transcription 3 (Homo sapiens) (P40763 whole entry, looked up): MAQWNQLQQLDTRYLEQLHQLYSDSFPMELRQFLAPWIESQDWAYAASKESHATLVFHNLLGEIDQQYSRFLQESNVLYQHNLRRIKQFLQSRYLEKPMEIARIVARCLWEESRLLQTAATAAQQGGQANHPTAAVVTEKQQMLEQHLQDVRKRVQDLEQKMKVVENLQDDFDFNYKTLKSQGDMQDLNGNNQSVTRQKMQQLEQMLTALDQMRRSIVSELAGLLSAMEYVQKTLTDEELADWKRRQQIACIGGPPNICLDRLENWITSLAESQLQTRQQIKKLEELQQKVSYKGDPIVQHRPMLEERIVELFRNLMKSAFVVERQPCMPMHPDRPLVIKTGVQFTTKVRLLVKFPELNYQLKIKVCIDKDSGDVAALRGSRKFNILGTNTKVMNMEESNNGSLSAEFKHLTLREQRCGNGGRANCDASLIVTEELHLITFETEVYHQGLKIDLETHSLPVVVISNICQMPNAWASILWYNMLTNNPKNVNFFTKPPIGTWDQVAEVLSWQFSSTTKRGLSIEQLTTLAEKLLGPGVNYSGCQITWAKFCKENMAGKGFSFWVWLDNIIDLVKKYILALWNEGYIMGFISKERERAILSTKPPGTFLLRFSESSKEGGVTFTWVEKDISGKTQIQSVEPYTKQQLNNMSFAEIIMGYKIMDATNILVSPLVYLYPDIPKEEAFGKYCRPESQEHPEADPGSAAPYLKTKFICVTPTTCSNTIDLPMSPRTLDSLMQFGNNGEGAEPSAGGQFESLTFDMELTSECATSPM
In short: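 Uses human liver HepG2 transiently carrying cis-regulated reporter transcription units. Following 24 h dosing, reporter mRNA induction was detected by RT-PCR and capillary electrophoresis, analysed bidirectionally versus DMSO.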

[10] = ATG_TA_CIS: Attagene CIS-FACTORIAL HepG2 Assay for human TA Basal Promoter (AID 2282964); conditions: HepG2 Attagene CIS-factorial TA basal promoter reporter; actives raise or lower the signal
In short: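 Background internal-marker endpoint from a 52-component HepG2 cis-reporter panel. Cells treated 24 h; reporter transcripts quantified via RT-PCR and CE fluorescence against DMSO baseline.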

Measured: AC50

Cc1ccc(Cl)cc1
inactive: all assays above

c1cc(-c2ccncc2)ccn1
not listed: [8] | [9]
inactive: all other assays above

CC(=O)OC/C=C(\C)CCC=C(C)C
active: [3] 48.3 µM
not listed: [8] | [9]
inactive: all other assays above

CC(=O)C(C)=CC1C(C)=CCCC1(C)C (configuration not stated)
active: [3] 22.9 µM
not listed: [9]
inactive: all other assays above

Cc1cccc(C)c1O
not listed: [8]
inactive: all other assays above

CC1=C(/C=C/C(C)=C/C=C/C(C)=C/CO)C(C)(C)CCC1
active: [2] 49.1 µM | [3] 0.464 µM | [4] 47.6 µM | [5] 27.9 µM
inactive: [1] | [6] | [7] | [10]

Cc1ccc(C)c(C)c1
active: [3] 27.5 µM
not listed: [8]
inactive: all other assays above

COCCOCCOC
not listed: [8] | [9]
inactive: all other assays above

COc1cc(/C=C/C(=O)CC(=O)/C=C/c2ccc(O)c(OC)c2)ccc1O
active: [2] 46.6 µM | [3] 60.4 µM | [6] 43.1 µM | [7] 44.5 µM | [8] 56.8 µM
inactive: all other assays above

COc1cccc2c1C(=O)c1c(O)c3c(c(O)c1C2=O)C[C@@](O)(C(=O)CO)C[C@@H]3O[C@H]1C[C@H](N)[C@H](O)[C@H](C)O1
not listed: [8] | [9]
inactive: all other assays above

Cc1ccccc1Cl
not listed: [6] | [9]
inactive: all other assays above

C=CCc1ccc(O)c(OC)c1
not listed: [6]
inactive: all other assays above

COc1ccc(S(=O)(=O)N2C(=O)[C@@](c3ccccc3OC)(N3C[C@H](O)C[C@H]3C(=O)N(C)C)c3cc(Cl)ccc32)c(OC)c1
inactive: [7] | [8]
active: [1] 17.1 µM | [2] 64.1 µM | [3] 0.0584 µM | [4] 76.8 µM | [5] 28.5 µM | [10] 46.6 µM

O=C(O)Cc1ccccc1Nc1c(Cl)cccc1Cl
active: [3] 25.8 µM
not listed: [6] | [9]
inactive: all other assays above

Cc1nc(-c2ccc3c(c2)CCN(CCC2CCC(NC(=O)/C=C/c4ccc(F)cc4)CC2)CC3)no1 (configuration not stated)
not listed: [6] | [8]
inactive: all other assays above

Nc1nc(N)c2nc(CNc3ccc(C(=O)N[C@@H](CCC(=O)O)C(=O)O)cc3)cnc2n1
not listed: [4] | [8]
inactive: all other assays above

Cc1oc(-c2ccccc2)nc1CCOc1cccc2c1ccn2CCC(=O)O
active: [4] 0.0633 µM | [5] 23.8 µM
not listed: [6] | [8]
inactive: all other assays above

Nc1ccc2c(c1)C(=O)c1ccccc1C2=O
active: [3] 26.9 µM
not listed: [6] | [8] | [9]
inactive: all other assays above

C[C@]12C=CC(=O)C=C1CC[C@@H]1[C@@H]2C(=O)C[C@@]2(C)[C@H]1CC[C@]2(O)C(=O)CO
active: [3] 55.6 µM
not listed: [4]
inactive: all other assays above

CCOc1ccc2c(c1)C(C)=CC(C)(C)N2
inactive: [1] | [8]
active: [2] 100 µM | [3] 1.91 µM | [4] 78.8 µM | [5] 100 µM | [7] 78.9 µM | [10] 100 µM

CCCCCCOCCO
not listed: [5] | [8] | [9]
inactive: all other assays above

CCCCN(CCCC)CCCC
active: [3] 26.5 µM
not listed: [4] | [8] | [9]
inactive: all other assays above
